# Screening results: PubChem, several laboratories
# ADAM17 inh = inhibitors of human ADAM17; P78536; recombinant ADAM17, EDANS/DABCYL FRET peptide cleavage; inhibition, % at 6.95 µM; 370,000 tested, 0.83% active; AID 720648;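 active = inhibition above the mean of compounds lying between control limits plus 3 SD, set per campaign, cut at about 8.5% in these data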;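 note: 0% = DMSO-only wells as the low control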
# ADAM10 inh = inhibits human ADAM10; recombinant ADAM10, EDANS/DABCYL FRET peptide cleavage, 3 h; inhibition, % at 7 µM; 370,000 tested, 0.62% active; O14672;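 active = inhibition above a per-campaign cutoff equal to the mean of compounds falling between control-based bounds plus 3 SD, cut at about 20% in these data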;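 note: 0% = DMSO wells while the 100% control is not disclosed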
# CendR NRP1 mod = modulators of CendR peptide binding to human neuropilin-1. inhibition, % at 25 µM. FAM-RPARPAR peptide binding to NRP-1, fluorescence polarization. 360,000 tested, 0.85% active;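 active = inhibition or corrected inhibition above about 18%, plus a signal ratio from 0.5 to 1.5, limit read from the data, passing the limit was not always enough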
# proKLK7 act = proKLK7 (human) activation, primary screen. activation, % at 7 µM. purified proKLK7, EDANS-DABCYL substrate fluorescence; 100% is mature enzyme control, 0% vehicle. 370,000 tested, 0.9% active. P49862. AID 652039;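 active = activation above the mean of all tested compounds plus 3 SD, computed per campaign excluding outliers beyond control limits, cut at about 13% in these data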
# Target sequence (P49862 whole entry, looked up): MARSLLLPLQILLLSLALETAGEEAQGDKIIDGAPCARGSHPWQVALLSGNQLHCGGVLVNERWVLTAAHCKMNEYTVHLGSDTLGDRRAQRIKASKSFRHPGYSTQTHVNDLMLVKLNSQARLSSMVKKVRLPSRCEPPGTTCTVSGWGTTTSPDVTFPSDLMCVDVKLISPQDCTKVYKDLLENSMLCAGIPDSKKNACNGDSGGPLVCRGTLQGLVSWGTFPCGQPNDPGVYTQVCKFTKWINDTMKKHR
# sPLA2-III inh = Blocks human group III sPLA2 activity | inhibition, % at 12.2 µM | 370,000 tested, 0.56% active | QFRET BODIPY PC-A2 liposome hydrolysis, fluorescence | Q9NZ20;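 active = inhibition above mean plus 3 SD of compounds lying within the high and low control bounds, cut at about 19% in these data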;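 note: 0% = median of test compound wells and 100% = no enzyme DMSO wells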
# Active calls of the source: *; i = inactive; · = no result given. Rows were chosen to be rich in hits. Some 3.4% of all compounds tested hit in one or more screens of this group.
SMILES,ADAM17 inh,ADAM10 inh,CendR NRP1 mod,proKLK7 act,sPLA2-III inh
COc1ccc(N(C(=O)c2ccncc2)S(=O)(=O)c2cccc([N+](=O)[O-])c2)cc1,0,7,19*,0,-9
COc1cc2c(c(OC)c1OC)C(=O)C(=Cc1ccccc1)O2,-1,2,26*,0,-8
O=C1CC[C@@H](OCc2ccccc2)CCN1CC[C@H](Sc1ccccc1)c1ccccc1,4,9,29*,1,-13
Cc1ccc2c(c1)c(=O)c1c3n2CCN(C(=O)CCl)C3CC1 (stereo unspecified),-25,-77,26*,-2,2
O=C(CCc1ccccc1-c1ccccc1CCNC(=O)c1c(F)cccc1F)NCc1ccccc1,2,6,·,1,-11
COC(=O)Cc1ccc(NC(=S)NN2CCOCC2)cc1,2,6,3,1,2
CCOc1ccc(NC(=O)CN2CCN(CC(=O)Nc3ccc(Cl)c(C(F)(F)F)c3)CC2)cc1,4,15,21*,-1,-40
CCSc1nnc(-c2cnn(-c3ccccc3)c2-n2cccc2)n1C,-2,-1,44*,0,5
CC1=C(C(=O)OCC2CCCO2)C(c2ccc(O)cc2)NC(=O)N1 (stereo unspecified),-1,1,-1,0,2
CN1N=C(/C=C/c2ccccc2)CCC1=O,-2,-2,9,0,-5
COc1ncc(-c2cc(C(C)=O)c3n(c2=O)CCC3)c(OC)n1,-2,-1,·,0,-4
Cc1c(Br)c([N+](=O)[O-])nn1CC(=O)NCc1cccs1,0,6,25*,0,-2
CC(C)(C)OC(=O)N1CCCC(C(=O)Nc2cccc(C(=O)NCCc3ccccc3)c2)C1 (stereo unspecified),-2,4,-4,0,-11
O=C(CC1CCCC1)N1CC[C@H]2[C@H](CCCN2Cc2cc(F)cc(F)c2)C1,0,7,·,1,-3
O=c1nc2c(O)cccn2c2c1c(=O)[nH]c1ccccc12,-71,-236,48*,-1,-3
CC(/C=C/c1ccccc1)=N\NC(=O)CCc1ccccc1,-2,-13,24*,0,3
COc1ccc(-c2c(C)oc3c(CN4CCCC(C)C4)c(O)ccc3c2=O)cc1OC (stereo unspecified),-165,-426,-15,7,1
CCN1C(=O)/C(=C\c2cn(-c3ccccc3)nc2-c2cccnc2)SC1=S,3,4,36*,0,0
COc1ccccc1N(CC(=O)NC1CCCC1)C(=O)CCC(=O)Nc1ccccn1,-2,-9,21*,0,1
C=CCn1c(SCC(=O)c2ccc(-c3ccccc3)cc2)nnc1-c1ccc(OC)cc1,4,0,·,-1,-35
Oc1ccc(/C=N/n2c(COc3ccccc3)n[nH]c2=S)c(O)c1,-1,-2,0,-2,4
O=C(O)c1cccc(N2C(=O)c3cc([N+](=O)[O-])cc4cc([N+](=O)[O-])cc(c34)C2=O)c1,1,2,26*,0,5
COc1ccc(CC(N)c2csc(Nc3cc(Oc4ccccc4)ncn3)n2)cc1 (stereo unspecified),3,5,-6,-1,10
CCCc1c(O)c2ccccc2[nH]c1=O,-13,-34,26*,2,-2
COc1cccc(/C=C2\CC3(OC(=O)C(C)(C)C)CCCN2C3)c1 (stereo unspecified),1,0,·,0,-3
Cc1cnc(C=NNC(N)=S)c2cccc(N)c12,-1,-17,26*,0,-3
COc1ccc2oc(C)c(C(=O)NN)c2c1,-2,-1,6,-1,-8
O=C(NCCCN1CCOCC1)c1ccc2c(=O)n(-c3ccc(F)c(Cl)c3)c(=S)[nH]c2c1,-3,6,24*,0,9
